Rows were chosen to be rich in hits. Some 14% of all compounds tested hit in one or more screens of this group.
Marburg entry inh: qHTS for inhibitors of binding or entry into cells for Marburg Virus; Marburg virus pseudotyped entry inhibition, cell reporter; Potency, µM (top dose mostly 37.8 µM), inactives show at the highest dose activity change, negative = inhibition, actives largely listed as inhibitors; 1.8% of 300,000 active; AID 540276, 2011; calls by dose curve; tested in HEK293 cells; note: potency is the fitted concentration of half-maximal effect
LASV entry inh: qHTS for Inhibitors of binding or entry into cells for Lassa Virus. Lassa virus pseudotype entry inhibition, cell reporter. 1.2% of 300,000 active. AID 540256, 2011. Potency, µM (highest dose often 37.9 µM), without a hit: top-dose activity change, negative = inhibition, most hits filed as inhibitors; calls by dose curve; tested in HEK293 cells; note: potency is the fitted concentration of half-maximal effect; nearly all actives have a fitted effect of over 50% in size
HCV inhibitor: qHTS Assay for Inhibitors of Hepatitis C Virus (HCV) | AID 651820, 2012 | 3.4% of 340,000 active | Potency, µM (doses to about 41.8 µM), without a hit: at the top dose activity change, negative = inhibition, actives largely listed as inhibitors | Huh7.5.1 HCVcc-Cre infection, luciferase reporter, 44 h; note: potency is the fitted concentration of half-maximal effect
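A cell-based infection assay in which seeded cells (1,000 per well) receive test compound after 4 h, are inoculated with HCVcc-Cre at approximately 0.5 moi, and are incubated 44 h before luminescence detection.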
Pf growth 96h: Primary qHTS for delayed death inhibitors of the malarial parasite plastid, 96 hour incubation | P. falciparum luciferase reporter growth, 96 h | Potency, µM (top dose mostly 28.7 µM), without a hit: top-dose activity change, negative = inhibition, most hits filed as inhibitors | 6.9% of 320,000 active | AID 504834, 2011; note: potency is the fitted concentration of half-maximal effect
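Two-generation exposure (96 h) targets delayed-death phenotype. Reporter parasites carrying integrated firefly luciferase, in red cells at 2% hematocrit and 0.05% parasitemia final, kept at 37 C, 5% CO2; luminescence loss indicates inhibition.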
HCMV antiviral: qHTS Assay for inhibitors of the human cytomegalovirus (HCMV) | HFF cells, HCMV-luciferase reporter, 72 h; hits give low values | activity change, negative = inhibition, % at 57.5 µM | 4.5% of 410,000 active; in the data active = activity change below about -60%; inconclusive = no clear call, values can overlap the other calls; inactive = above about -39%
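Two-dose cell screen: HFF monolayers treated with compounds and infected with luciferase-expressing HCMV at 1 PFU/cell, 72 h at 37C, then lysed for luciferase measurement.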
Pf growth 48h: Primary qHTS for delayed death inhibitors of the malarial parasite plastid, 48 hour incubation; Potency, µM (doses to about 28.7 µM), for inactives: at the top dose activity change, negative = inhibition, hits mostly inhibitors; 5.9% of 310,000 active; P. falciparum luciferase growth in erythrocytes, 48 h; note: potency is the fitted concentration of half-maximal effect
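Compounds are pin-transferred into medium, infected erythrocytes (2% hematocrit, 0.1% parasitemia final) are added, and plates sit one parasite generation at 37 C in 5% CO2. Detection reagent is then added and luminescence measured.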
An asterisk follows results filed as active; ? = inconclusive; · = not tested or not shown; + = active, no number; [ ] = another dose, or the depositor's remark. Unless noted, calls come from the whole dose curve; as a rule, active = well fitted inhibition curve with a large enough effect; inconclusive = small, poorly fitted or top-dose-only effect, or another doubt; inactive = no such curve, though single readings can be large or run the other way. % is set by controls: 0 for no effect and ±100 for the full control effect.

SMILES	Marburg entry inh	LASV entry inh	HCV inhibitor	Pf growth 96h	HCMV antiviral	Pf growth 48h
Cc1cc(OCCN2CCOCC2)ccc1Cl	·	·	7%	?	15	91%
Nc1c(-c2nc(-c3cccs3)no2)nnn1-c1ccc(Cl)cc1	·	25%[46.1 µM]	·	·	26	·
CCc1nnc(NC(=O)CSc2nc3c(cc2C#N)CCC3)s1	?	-17%	-14%	·	63	135%
CCOc1cccc(-c2nn3c(-c4cc(C)[nH]n4)nnc3s2)c1	-14%	-18%	-29%	1.7µM*	-16	?
O=C(Cc1c(F)cccc1Cl)NNC(=O)c1ccncc1	·	·	4%	-25%	34	-7%
COc1ccc(OC)c(NC(=O)CSc2nc3ccccc3c3nc4ccccc4n23)c1	·	·	0%	?	·	0.83µM*
COc1ccc([C@]23Cc4ccccc4C(O2)c2c(c4ccc(OC)cc4oc2=O)O3)cc1	-10%[14.2 µM]	·	·	1.7µM*	·	?
O=C(O)c1ccc(-n2nc(C(F)(F)F)cc2-c2cccs2)cc1	·	·	5%	-24%	-2	-9%
COc1ccc(/C=N/NC(=O)c2ccc3nc[nH]c3c2)c(OC)c1OC	10%[46.1 µM]	3%	-3%	-2%	90	-9%
Cc1cccc(OCC(=O)N(Cc2sccc2C)C2CCS(=O)(=O)C2)c1 (stereo not drawn)	-5%[46.1 µM]	-13%[46.1 µM]	·	·	-8	·
Cc1ncc(CO)c(/C=N/NC(=O)c2cc(O)c(O)c(O)c2)c1O	·	·	·	?	·	2.6µM*
Cc1ccccc1NC1=NC(=S)N(c2ccccc2)C12CCOC(C)(C)C2 (stereo not drawn)	18%	15%	1%	?	1	?
COc1ccc(NC(C)=O)cc1NC(C)C(=O)Nc1ccc(S(=O)(=O)N2CCCCC2)cc1 (stereo not drawn)	-6%	-10%	0%	?	35	?
Cc1ccc(NC(=O)CCNS(=O)(=O)c2ccc(Br)cc2)cc1S(=O)(=O)N1CCOCC1	?	1%	-3%	?	-16	?
COc1cc(CN(CCN(C)C)Cc2ccccc2)ccc1OCc1ccccc1	?	?	?	?	-15	?
CCn1cc(C(=O)O)c(=O)c2cc(F)c(N3CCN(C(=S)NC(=O)c4ccccc4Cl)CC3)cc21	·	·	-13%	?	-9	5.2µM*
CC(C)(C)c1ccc(/C=C(\c2nc3ccccc3[nH]2)S(=O)(=O)c2ccccc2)cc1	·	·	11µM*	·	·	·
Cc1nc(N2CCC(C)CC2)c2nnn(Cc3ccccc3)c2n1	-1%	-2%	?	15µM*	-1	12µM*
COC(=O)[C@]12CCCCC=C1N(Cc1ccccc1)C(=O)[C@H](CC(=O)NCc1cccc(C(F)(F)F)c1)C2	·	·	·	·	-16	·
Cc1cc2c(c(=O)o1)C1O[C@](c3ccsc3)(Cc3ccccc31)O2	·	·	·	?	·	1.9µM*
O=C(NCC1CCN(Cc2ccc(F)cc2)CC1)c1cc2ccc3cccnc3c2[nH]1	·	?	·	·	-68*	·
CCOC(=O)CC(NC(=O)c1cccc2c1C(=O)N(Cc1cccnc1)C2)c1ccc(OC(C)C)cc1 (stereo not drawn)	-18%[46.1 µM]	0%[46.1 µM]	-5%	?	-25	9.3µM*
COc1ccc(N(CC(=O)NCc2cccs2)S(=O)(=O)c2c(C)nn(C)c2C)cc1	·	·	11%	?	-8	·
COc1ccc(NC(=O)Nc2cn(CC(C)C)c(=O)c3ccccc23)c(OC)c1	·	14%[46.1 µM]	·	·	-104*	·
CC(C)N1CCc2c(sc(NC(=O)c3ccc(S(=O)(=O)N(C)C4CCCCC4)cc3)c2C(N)=O)C1	·	?	·	·	-11	·
SMILES	Marburg entry inh	LASV entry inh	HCV inhibitor	Pf growth 96h	HCMV antiviral	Pf growth 48h
Cc1ccccc1C(=O)N1CCN(c2ccc(NC(=S)NC(=O)c3cccs3)cc2)CC1	·	·	?	-3%	-13	9.3µM*
Cc1cccc(-c2nc(SCCCOc3ccccc3Cl)n3[nH]c(=O)cc3n2)c1	·	6%[46.1 µM]	·	·	52	·
CCOC(=O)CC(NC(=O)c1cccs1)c1ccc(OCC)cc1 (stereo not drawn)	-1%	2%	-6%	10µM*	4	6%
CC(C)OC(=O)/C(=C/c1ccc(Br)cc1)NC(=O)c1ccco1	18%	17%	14%	13µM*	-31	10%
Cc1ccc(NCc2ccc(O)c3ncccc23)cc1C	?	?	?	?	-79*	84%
OC[C@@H]1CN(CCN2CCOCC2)C[C@H](n2cnc3c(N4CCCC4)ncnc32)O1	·	·	·	·	22	·
Clc1ccc(SCCCCN2CCOCC2)cc1	-8%	-4%	-2%	-8%	-12	2%
Cc1ccccc1NC(=O)CN1C(=O)CSc2ccc(S(=O)(=O)N3CCCC3)cc21	·	·	-8%	13µM*	10	-16%
CCN1CCN(C(c2ccccc2)c2sc3nc(-c4ccco4)nn3c2O)CC1 (stereo not drawn)	·	20%[46.1 µM]	·	·	18	·
O=C(CSc1nc2ccccc2c(=O)n1-c1ccc(F)cc1)Nc1cc(S(=O)(=O)N2CCOCC2)ccc1Cl	-2%	?	-13%	3.7µM*	-10	6.6µM*
CN(C)c1ccc(/C=N/n2c(C3CCCCC3)n[nH]c2=S)cc1	2.2µM*	?	10%	?	-11	?
CC(O)(c1cccc(F)c1)c1nc(-c2cnc3ccccc3c2)cs1 (stereo not drawn)	·	·	·	·	-19	·
O/N=C/c1ccc2ccccc2n1	?	20%	23%	106%	97	151%
CCn1c(SCC(=O)NCCc2ccccc2)nc2sc3c(c2c1=O)CCN(C)C3	25%	3%	?	0.37µM*	13	1.7µM*
O=C(NCc1ccccc1Cl)c1ccc(NC(=O)N2CCSc3ncccc32)cc1	·	4%[46.1 µM]	·	·	+	·
Cc1cc2c(cc1S(=O)(=O)N1CCCC1)n(C)c(=O)c(=O)n2C	·	·	24%	13µM*	-15	-2%
